Measured values published in PubChem BioAssay (Tox21).
Unmarked numbers belong to inactive results. Results filed as inconclusive are left out. Active and inactive are the calls of the source. Unless noted, calls come from the whole dose curve; as a rule, active = well fitted cell-killing curve with a large enough effect in the repeat runs; inconclusive = weak or mixed curves, or effect the other way; inactive = no such curve, though single readings can be large or run the other way.

Test: qHTS assay to identify small molecule antagonists of the sonic hedgehog signaling (Shh) pathway - cell viability counter screen (AID 1259367); note: nearly all actives have a fitted effect of over 55% in size; note: potency is the fitted concentration of half-maximal effect
Details: NIH/3T3 Gli1-Luc viability, CellTiter-Fluor, 24 h; series mostly up to 92.4 µM; viability change, negative = cytotoxic: at the top concentration
How it was run: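 Cells: 3T3 Gli1-Luc, 2,000/well, 4 hr pre-incubation. Compounds in DMSO, then conditioned medium. Incubation 24 hr, 37C, 5% CO2. CellTiter-Fluor at 23 hr, 1 hr, fluorescence.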
% is set by controls: 0 for no effect and ±100 for the full control effect.

In order of falling “viability change, negative = cytotoxic” value:
1. CCc1c2c(nc3ccc(OC(=O)N4CCC(N5CCCCC5)CC4)cc13)-c1cc3c(c(=O)n1C2)COC(=O)[C@]3(O)CC  18% [at 42.5 µM]
2. CCC1(C)CC(=O)NC1=O (centres undefined)  6.62% [at 42.5 µM]
3. CCOCCn1c(C2CCN(CCc3ccc(C(C)(C)C(=O)O)cc3)CC2)nc2ccccc21  1.43% [at 42.5 µM]
4. CC(CCc1ccc2c(c1)OCO2)NN (centres undefined)  1.39% [at 42.5 µM]
5. CCCCC(=O)O[C@]1(C(=O)CO)CC[C@H]2[C@@H]3CCC4=CC(=O)CC[C@]4(C)[C@H]3[C@@H](O)C[C@@]21C  1.06% [at 42.5 µM]
6. Nc1nc(Cl)nc2c1ncn2[C@@H]1O[C@H](CO)[C@@H](O)[C@@H]1F  1.05% [at 42.5 µM]
7. CN1Cc2cc(C(=O)N3CCC(C4CCNCC4)CC3)ccc2N[C@@H](CC(=O)O)C1=O  0.35% [at 42.5 µM]
8. COc1ccc([C@@H]2Sc3ccccc3NC(=O)[C@@H]2O)cc1  0.162% [at 42.5 µM]
9. O=C(O)C(Cc1cc(I)c(O)c(I)c1)c1ccccc1 (centres undefined)  -0.914% [at 42.5 µM]
10. COC(=O)c1cc(Cl)ccc1NS(=O)(=O)C(F)(F)F  -0.964% [at 42.5 µM]
11. O=C(OCCOCCO)c1ccccc1Nc1cccc(C(F)(F)F)c1  -1.12% [at 42.5 µM]
12. CC1CC(=O)NN=C1c1ccc(NCC(C)(C)NCC(O)COc2cc(Cl)ccc2C#N)cc1 (centres undefined)  -4.2% [at 42.5 µM]
13. Cc1ccccc1N1C(=O)c2cc(S(N)(=O)=O)c(Cl)cc2NC1C (centres undefined)  -4.29% [at 42.5 µM]
14. CCc1cccc(N(C)C(N)=Nc2cccc3ccccc23)c1  -11.7% [at 42.5 µM]
15. CC(=O)CC(c1ccc([N+](=O)[O-])cc1)c1c(O)c2ccccc2oc1=O (centres undefined)  -17% [at 42.5 µM]
16. CC(=O)Oc1ccc(C(=C2CCCCC2)c2ccc(OC(C)=O)cc2)cc1  -19.5% [at 42.5 µM]

In order of falling “viability change, negative = cytotoxic” value:
1. CCC(C)(C)C1CCC(O)CC1 (centres undefined)  4.37%
2. ON(Cc1ccccc1)Cc1ccccc1  2.14%
3. CNC(=S)NC  1.27%
4. OCC1CC=CCC1 (centres undefined)  0.987%
5. CCCCCCCC/C=C\CCCCCCCC(=O)OC  0.11%
6. CC(C)(C)C(=O)O  -0.0942%
7. CO[Si](C)(OC)OC  -0.321%
8. C1COCO1  -0.473%
9. NCC1CCCC(CN)C1 (centres undefined)  -1.28%
10. CC1=NN(c2ccc(C(=O)O)cc2)C(=O)C1  -1.29%
11. CN(C)C(=O)Nc1ccc(Oc2ccc(Cl)cc2)cc1  -3.65%
12. CC(C)CCCCCOC(=O)CCCCC(=O)OCCCCCC(C)C  -5.91%
13. CO[C@H]1O[C@H](CO)[C@@H](O)[C@H](O)[C@H]1O  -17.1%
14. CSc1ccc(Oc2ccc(S(N)(=O)=O)cc2CN(C)C)cc1C  -22.8%
15. C=CC(C)(C)CC(=O)OC  -24.8%
16. C=CC(=C)CCCC(C)(C)OC(C)=O  -25.9%

`CN1CCN(c2c(F)cc3c(=O)c(C(=O)O)cn4c3c2OCN4C)CC1` gave a viability change, negative = cytotoxic of -1.18% [at 19 µM].

For `CO[C@H]1C=CO[C@@]2(C)Oc3c(C)c(O)c4c(O)c(c5c(c4c3C2=O)=NC2(CCN(CC(C)C)CC2)N=5)NC(=O)/C(C)=C\C=C/[C@H](C)[C@H](O)[C@@H](C)[C@@H](O)[C@@H](C)[C@H](OC(C)=O)[C@@H]1C`, the Potency was 23.8 µM (active).

Test: qHTS assay to identify small molecule agonists of the sonic hedgehog signaling (Shh) pathway (AID 1259368; calls by dose curve;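 note: NIH/3T3-derived 3T3Gli1-Luc cells carrying a stable Gli1-driven firefly luciferase reporter; nearly all actives have a fitted effect of over 15% in size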)
Details: NIH/3T3 Gli1-Luc reporter, luciferase, 24 h; series mostly up to 92.4 µM; activity change: at the top concentration
How it was run: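 3T3Gli1-Luc (NIH/3T3 clone, stable Gli1-Luc); 4 hr pre-incubation, then cpd in DMSO 24 hr, 37 C/5% CO2; luciferase reagent 30 min RT; luminescence.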

For `CC(CCc1ccc2c(c1)OCO2)NN` (centres undefined), the “activity change” value was 0.0601% [at 42.5 µM, hits give high values].
In the case of `CCC1(C)CC(=O)NC1=O` (centres undefined), the “activity change” value is reported as 0.183% [at 42.5 µM, hits give high values].
With `Nc1nc(Cl)nc2c1ncn2[C@@H]1O[C@H](CO)[C@@H](O)[C@@H]1F` the “activity change” value was 0.297% [at 42.5 µM, hits give high values].
With `O=C(O)C(Cc1cc(I)c(O)c(I)c1)c1ccccc1` (centres undefined) the “activity change” value was -0.0556% [at 42.5 µM, hits give high values].
For `CCCCC(=O)O[C@]1(C(=O)CO)CC[C@H]2[C@@H]3CCC4=CC(=O)CC[C@]4(C)[C@H]3[C@@H](O)C[C@@]21C`, the “activity change” value was -0.388% [at 42.5 µM, hits give high values].
In the case of `CC(=O)Oc1ccc(C(=C2CCCCC2)c2ccc(OC(C)=O)cc2)cc1`, the “activity change” value is reported as -2.29% [at 42.5 µM, hits give high values].
With `CCc1cccc(N(C)C(N)=Nc2cccc3ccccc23)c1` the “activity change” value was -2.02% [at 42.5 µM, hits give high values].
In the case of `Cc1occc1C(=O)Nc1ccc(C(=O)N2CCC(F)(F)/C(=C\C(=O)N3CCC(N4CCCCC4)CC3)c3ccccc32)cc1`, the “activity change” value is reported as -6.36% [at 42.5 µM, hits give high values].
For `Cc1ccccc1N1C(=O)c2cc(S(N)(=O)=O)c(Cl)cc2NC1C` (centres undefined), the “activity change” value was 1.31% [at 42.5 µM, hits give high values].
With `O=C(OCCOCCO)c1ccccc1Nc1cccc(C(F)(F)F)c1` the “activity change” value was 1.95% [at 42.5 µM, hits give high values].
For `CN1CCN(c2c(F)cc3c(=O)c(C(=O)O)cn4c3c2OCN4C)CC1`, the activity change was -1.02% [at 18.9 µM, hits give high values].
In the case of `CN1Cc2cc(C(=O)N3CCC(C4CCNCC4)CC3)ccc2N[C@@H](CC(=O)O)C1=O`, the “activity change” value is reported as -0.464% [at 42.5 µM, hits give high values].
With `COC(=O)c1cc(Cl)ccc1NS(=O)(=O)C(F)(F)F` the “activity change” value was 0.405% [at 42.5 µM, hits give high values].
For `CCc1c2c(nc3ccc(OC(=O)N4CCC(N5CCCCC5)CC4)cc13)-c1cc3c(c(=O)n1C2)COC(=O)[C@]3(O)CC`, the “activity change” value was 4.22% [at 42.5 µM, hits give high values].
For `CC1CC(=O)NN=C1c1ccc(NCC(C)(C)NCC(O)COc2cc(Cl)ccc2C#N)cc1` (centres undefined), the “activity change” value was 2.54% [at 42.5 µM, hits give high values].

In order of falling “activity change” value:
1. CC1=NN(c2ccc(C(=O)O)cc2)C(=O)C1  5.28%
2. OCC1CC=CCC1 (centres undefined)  3.67%
3. CN(C)C(=O)Nc1ccc(Oc2ccc(Cl)cc2)cc1  2.61%
4. ON(Cc1ccccc1)Cc1ccccc1  1.8%
5. NCC1CCCC(CN)C1 (centres undefined)  1.8%
6. CCC(C)(C)C1CCC(O)CC1 (centres undefined)  1.06%
7. CCCCCCCC/C=C\CCCCCCCC(=O)OC  0.694%
8. CC(C)(C)C(=O)O  -0.374%
9. Cc1ccnc2ccccc12  -1.47%
10. CO[Si](C)(OC)OC  -2.24%
11. c1cc[c]([Bi]([c]2ccccc2)[c]2ccccc2)cc1  -8.56%
12. CSc1ccc(Oc2ccc(S(N)(=O)=O)cc2CN(C)C)cc1C  -9.83%
13. NC(=O)N(O)[C@@H]1COc2cc(OCc3ccccc3)ccc21  -9.9%
14. CO[C@H]1C=CO[C@@]2(C)Oc3c(C)c(O)c4c(O)c(c5c(c4c3C2=O)=NC2(CCN(CC(C)C)CC2)N=5)NC(=O)/C(C)=C\C=C/[C@H](C)[C@H](O)[C@@H](C)[C@@H](O)[C@@H](C)[C@H](OC(C)=O)[C@@H]1C  -12.5%
15. C=CC(C)(C)CC(=O)OC  -18.2%
